# Screens from PubChem BioAssay.
# Glioma ERSR ind: ER stress response induction in glioma; AID 602332; 420,000 tested, 0.02% active; Potency, µM, usual class: activators; U87-MG GRP78 promoter luciferase reporter, 16 h; note: series mostly up to about 76 µM; nearly all actives have a fitted effect of over 35% in size
#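 Stably transfected U87-MG glioma cells carrying a GRP78-based luciferase sensor; 16 h compound incubation. Luminescence end-point read 10 min after Bright-Glo addition at room temperature.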
# PI5P4K alpha inh: PI5P4K alpha (human) kinase inhibition. P48426. max response, %. PI5P4Kalpha enzyme, ADP-Glo luminescence, 60 min; active compounds read low. 330,000 tested, 1.2% active; active = max response of -50% or lower; inconclusive = between -30% and -50%; inactive = -30% or higher; note: value at the top dose of about 77 µM
#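 qHTS, 1536-well: enzyme/substrate mix, compound by pin tool, 5 microM ATP final; RT 60 min; ADP-Glo reagents 1 (45 min) then 2 (30 min); luminescence.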
# PGK inhibitor: inhibitors of T. brucei phosphoglycerate kinase; P07378; PGK/GAPDH coupled, Kinase-Glo luminescence, 60 min; Potency, µM (highest dose often 57.5 µM), most hits filed as inhibitors; 380,000 tested, 0.043% active; AID 602233; note: nearly all actives have a fitted effect of over 60% in size
#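 Luminescent ATP detection (Kinase-Glo Plus) follows a 60-minute room-temperature incubation, with wells lacking PGK as controls. Buffer: 100 mM TEA (pH 7.6), 5 mM MgCl2, 0.01% Tween-20. Coupling enzyme GAPDH (100 nM final) supplies unstable 1,3-BPG in-well.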
# FEN1 inhibitor: inhibitors of human flap endonuclease 1; P39748; Recombinant FEN1 flap cleavage, fluorescence, 15 min; Potency, µM (top dose mostly 114 µM), usual class: inhibitors; 390,000 tested, 0.35% active; note: nearly all actives have a fitted effect of over 65% in size
#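 Compounds are tested as a concentration series against 10 nM FEN1; after a 15 min room-temperature preincubation, 50 nM substrate starts cleavage, with plate reads at 0 and 15 min. Normalized responses are fitted by a Hill equation.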
# WRN inhibitor: blocks human WRN helicase; Potency, µM (highest dose often 114 µM), most hits filed as inhibitors; Q14191; WRN helicase unwinding, fluorescent forked duplex, kinetic; 360,000 tested, 0.46% active; note: nearly all actives have a fitted effect of over 55% in size
#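 Fluorescence dequenching readout, ex 525 nm/em 598 nm, kinetic mode: forked duplex DNA (100 nM final) with adjacent fluorophore and quencher unwound by WRN (20 nM final) with 2 mM ATP. Compound preincubation 15 min, room temperature.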
# Pin1 inh: human Pin1 inhibition; Pin1 FP peptide displacement, HiFluor488, 10 min; Potency, µM (titrated, usually from 115 µM), usual class: inhibitors; 390,000 tested, 0.009% active; AID 504891; active = well fitted inhibition curve with a large enough effect in the polarisation, with a control signal flat, not every such curve was filed as active; inconclusive = small, poorly fitted or top-dose-only effect, or effect the other way, or a change in a side signal; inactive = no such curve, though single readings can be large or run the other way; the % refers to the polarisation
# Hits are given with their value; – = inactive; ? = inconclusive; · = no result given; ! = a repeat was not active; [ ] = another dose, or the depositor's remark. Hits are enriched below; roughly 1.3% of the tested compounds scored in any of these assays. Unless noted, calls come from the whole dose curve; as a rule, active = well fitted curve in the direction sought with a large enough effect; inconclusive = small, poorly fitted or top-dose-only effect, or another doubt; inactive = no such curve, though single readings can be large; an effect the other way counts as inactive or inconclusive.
SMILES,Glioma ERSR ind,PI5P4K alpha inh,PGK inhibitor,FEN1 inhibitor,WRN inhibitor,Pin1 inh
COc1cc2c(NC3CCN(C)CC3)nc(N3CCCN(C)CC3)nc2cc1OCCCN1CCCC1,–,·,·,10µM,·,·
O=C(CSc1nc(-c2ccc(F)cc2)nc2c1Cc1ccccc1O2)Nc1ccc(C(=O)O)cc1,–,–,16µM,?,?,?
CN(C)c1ccc(-c2csc(N3CCC(C(N)=O)CC3)n2)cc1,·,·,·,·,·,–
COc1cccc(O)c1CN1CCC2(CC1)c1ccccc1[C@@H](NC(=O)c1ccsc1)[C@@H]2OC,–,·,·,·,·,·
O=C(O)CC/C(=C\c1ccc(N2CCCC2)c([N+](=O)[O-])c1)c1nc2ccccc2s1,–,–,?,?,?,·
Cn1c(-c2ccc3nc(N)sc3c2)nc2cc(N)ccc21,–,–,–,56µM,?,?
Cc1ccc(NC(=O)N/C=C/c2ccco2)c(C)c1,–,·,–,?,–,?
COc1ccc(-c2cc(-c3ccco3)[nH]c(=O)c2C#N)cc1,–,–,–,–,–,–
CC(=O)N1CCc2cc(S(=O)(=O)N3CCN(S(=O)(=O)c4c(F)cccc4F)CC3)ccc21,·,·,·,·,·,–
CC(C)(C)NC(=O)CSc1nc2ccc(NC(=O)CSc3nnnn3Cc3ccccc3)cc2s1,–,–,–,–,–,–
N=C1/C(=C/c2ccco2)C(=O)N=C2SC(CC(=O)N3CCCC3)=NN12,–,–,–,–,50.1µM,?
Cn1nnnc1Sc1ncnc2scc(-c3ccccc3)c12,–,-52,–,–,–,–
CCN1CCCC1CNC(=O)c1cnn(-c2nccc(-c3cccs3)n2)c1C1CC1 (stereo not given),–,·,·,·,·,·
CC(=O)c1ccccc1-c1ccc2c(c1)CC(CNC(=O)c1cc(C)on1)O2 (stereo not given),–,·,·,·,·,·
CN1CCN(c2cccc(Nc3nn4c(=O)c5ccc(Br)cc5nc4s3)c2)CC1,·,·,·,·,·,–
Cc1ccc2c(CC(=O)N3CCOc4ccc(CN5C[C@@H](C)O[C@@H](C)C5)cc4C3)cc(=O)oc2c1,–,·,·,·,·,·
CC(=O)c1ccc(-c2cnc3c(NC=O)cc(-c4cnn(C)c4)cn23)cc1,–,-57,·,·,–,·
COc1ccc(C(=O)O)c(O)c1OC,–,·,·,·,·,·
Cc1cc(C)c2c(=O)n(CC(=O)N3CCC(N4CCCCC4)CC3)sc2n1,–,-81,–,?,–,–
O=c1c(Cl)c(N2CCCCC2)cnn1-c1nc2ccccc2[nH]1,–,–,?,–,–,–
CCCCCCCc1c(C#N)c(N)[nH]c(=S)c1C#N,–,-56,–,–,–,–
CCOC(=O)c1c(NS(=O)(=O)Cc2ccccc2)sc2c1CCCC2,–,·,–,–,–,–
COc1ccc(C(=O)CSc2nnc(-c3ccco3)n2CC2CCCO2)cc1 (stereo not given),–,–,–,–,–,–
C[C@@H](C(=O)Nc1nc(-c2ccccn2)cs1)N1C(=O)C2CCCCC2C1=O (stereo not given in full),–,-56,–,–,?,?
O=C(CSc1ccc(-c2ccco2)nn1)NCc1ccc(F)cc1,–,–,–,–,–,–
SMILES,Glioma ERSR ind,PI5P4K alpha inh,PGK inhibitor,FEN1 inhibitor,WRN inhibitor,Pin1 inh
Cc1c(P(=S)(c2ccccc2)c2ccccc2)c2ccccc2n1C(=O)NCc1ccccc1,·,·,·,·,·,–
O=C(N/N=C\c1ccccc1OCc1ccccc1)c1ccco1,–,–,–,–,–,–
COc1cccc(C(=O)NCc2nc(-c3cccc(NC(=O)c4ccoc4C)c3)oc2C)c1OC,–,·,·,·,·,·
CC(=O)N1CCc2c(sc(NC(=O)CN3C(=O)c4ccccc4C3=O)c2C(N)=O)C1,–,-77,–,–,–,–
Cc1ncc2c(c1CNC(=O)/C=C/c1cccs1)CCN(C(=O)c1c(C)noc1C)C2,–,·,·,·,·,·
CC1=C(C(=O)OCC(Br)(Br)Br)C(c2cccc([N+](=O)[O-])c2)NC(=O)N1CCCC(=O)O (stereo not given),–,-64,–,–,–,–
Nc1n[nH]c(=S)n1/N=C1/C(=O)Nc2ccccc21,–,-89,–,89µM,–,?
Cn1c2ccccc2c(=O)c2ccc(C#CC3(N)CCCCC3)cc21,–,–,–,22µM,–,–
O=C(O)c1cc(-c2ccco2)nc2ccc(Br)cc12,–,-87!,28µM!,13µM!,10µM!,–
O=C(CN1C(=O)C2CCCCC2C1=O)Nc1nc(-c2ccccn2)cs1 (stereo not given),–,–,–,–,–,–
O=C(c1ccco1)N1CCN(C(=O)c2cc(-c3ccccc3)nc3ccccc23)CC1,–,–,–,–,–,–
CC1CN(Cc2cccn2-c2ncccn2)Cc2cc(Cl)ccc2O1 (stereo not given),–,·,·,·,·,·
Cc1cc2c(s1)c1cnn(Cc3ccc(C(=O)O)cc3)c(=O)c1n2C,·,·,·,·,·,–
O=C(O)c1cc2cccc(S(=O)(=O)N3CCCCC3)c2cc1O,–,-64,–,–,–,–
COc1ccc(NC(=O)c2ccc(N3C(=O)C4CC=C(Cl)CC4C3=O)cc2)cc1 (stereo not given),–,-51,–,–,–,–
Cc1ccc(-n2ncc(-c3n[nH]c(=S)o3)c2N)cc1C,–,-76,–,·,–,·
N#CC1=C(N)Oc2n[nH]c(-c3cccs3)c2C1c1cccs1 (stereo not given),–,-53,–,–,–,?
COc1ccc(-c2nc3cc(C)ccc3cc2CN(C(=O)c2cc(C)nn2C)C2CC2)cc1OC,–,·,·,·,·,·
O=C(CCS(=O)(=O)c1ccc(Br)cc1)NCc1ccco1,–,–,13µM,–,–,–
Cc1cc(N2C(=O)C=CC2=O)c([N+](=O)[O-])cc1C,–,-56,–,?,–,–
CCN(CC)c1ccc2nc3c4ccccc4c(=O)cc-3oc2c1,–,–,–,?,?,?
O=c1[nH]c(/C=C\c2ccc(O)c(O)c2)nc(O)c1[N+](=O)[O-],–,-80,–,?,?,?
Cc1ccccc1NC(=O)CSc1nnc(-c2ccco2)c(-c2ccco2)n1,–,-65.6,–,56.2µM,39.8µM,·
NC[C@@H]1O[C@@H](O[C@H]2[C@@H](O)[C@H](O[C@@H]3[C@@H](O)[C@@H](N)C[C@H](N)[C@H]3O[C@H]3O[C@H](CN)[C@@H](O)[C@@H](O)[C@H]3N)O[C@H]2CO)[C@H](N)[C@@H](O)[C@@H]1O,–,·,·,·,·,·
Cc1[nH]n(C(N)=S)c(=O)c1C(c1ccccc1)C(C#N)C#N (stereo not given),–,–,–,–,–,–
COCC(=O)Nc1cc(C(=O)N2CC3(C)CC2CC(C)(C)C3)c2c(c1)nc(-c1ccncc1)n2C (stereo not given),–,·,·,·,·,·
